In PubChem BioAssay AID1159580 (chemical genetic matrix, 2015):
Among all 5,500 compounds or so, about 2,000 (36%) were called active. About 18% were inconclusive and are not listed. No stated cut-off is given here; in the data, active means normalized growth mostly below about 0.91 (no sharp cut-off); inconclusive means no clear call, values can overlap the other calls; inactive means mostly above about 0.92. This is one part of the list.

Experiment: chemical genetic growth profiling, strain panel (AID 1159580);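 further: tested at 20 µM; growth read once vehicle control cultures reached saturation at 30 °C; 1 = growth at the plate median or of vehicle wells; lower values mean less growth of the strain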
Settings: growth OD

Measured: normalized growth

COc1c(CC=C(C)C)c2c(c3oc(=O)c(-c4ccc(OC(C)=O)cc4)c(OC(C)=O)c13)C=CC(C)(C)O2
inactive: S. cerevisiae deletion strains, locus YAL013W, strain DEP1, hits give low values 0.996 | S. cerevisiae deletion strains, locus YBR021W, strain FUR4, hits give low values 0.986 | S. cerevisiae deletion strains, locus YBR229C, strain ROT2, hits give low values 1.03 | S. cerevisiae deletion strains, locus YCL029C, strain bik1, hits give low values 1.02 | S. cerevisiae deletion strains, locus YDL035C, strain GPR1, hits give low values 1.04 | S. cerevisiae deletion strains, locus YDL074C, strain BRE1, hits give low values 1.08 | S. cerevisiae deletion strains, locus YDL101C, strain DUN1, hits give low values 1.03 | S. cerevisiae deletion strains, locus YDL185W, strain tfp1, hits give low values 1.02 | S. cerevisiae deletion strains, locus YDL192W, strain arf1, hits give low values 1.05 | S. cerevisiae deletion strains, locus YDR101C, strain arx1, hits give low values 1.01 | S. cerevisiae deletion strains, locus YDR162C, strain NBP2, hits give low values 1.04 | S. cerevisiae deletion strains, locus YDR318W, strain mcm21, hits give low values 1.02 | S. cerevisiae deletion strains, locus YDR388W, hits give low values 1.02 | S. cerevisiae deletion strains, locus YDR502C, strain sam2, hits give low values 1.03 | S. cerevisiae deletion strains, locus YER110C, hits give low values 1.01 | S. cerevisiae deletion strains, locus YER155C, strain BEM2, hits give low values 1.01 | S. cerevisiae deletion strains, locus YER167W, strain BCK2, hits give low values 1.02 | S. cerevisiae deletion strains, locus YGL078C, strain dbp3, hits give low values 1 | S. cerevisiae deletion strains, locus YGL086W, strain mad1, hits give low values 1.03 | S. cerevisiae deletion strains, locus YGL248W, strain PDE1, hits give low values 1.08 | S. cerevisiae deletion strains, locus YGR135W, strain pre9, hits give low values 1.02 | S. cerevisiae deletion strains, locus YGR252W, strain gcn5, hits give low values 1.1 | S. cerevisiae deletion strains, locus YHR079C, strain IRE1 (second series), hits give low values 1.02 | S. cerevisiae deletion strains, locus YHR094C, strain hxt1, hits give low values 1 | S. cerevisiae deletion strains, locus YHR129C, strain ARP1, hits give low values 1 | S. cerevisiae deletion strains, locus YHR200W, strain rpn10, hits give low values 1.03 | S. cerevisiae deletion strains, locus YIL066C, strain RNR3, hits give low values 1.02 | S. cerevisiae deletion strains, locus YIL073C, strain SPO22, hits give low values 1.06 | S. cerevisiae deletion strains, locus YIL125W, strain kgd1, hits give low values 1.02 | S. cerevisiae deletion strains, locus YIR030C, strain dcg1, hits give low values 0.996 | S. cerevisiae deletion strains, locus YJL095W, strain BCK1, hits give low values 1.12 | S. cerevisiae deletion strains, locus YJL134W, strain LCB3, hits give low values 1.01 | S. cerevisiae deletion strains, locus YJL168C, strain set2, hits give low values 0.997 | S. cerevisiae deletion strains, locus YJL187C, strain SWE1 (second series), hits give low values 1.03 | S. cerevisiae deletion strains, locus YJR043C, strain POL32, hits give low values 1.07 | S. cerevisiae deletion strains, locus YJR075W, strain HOC1, hits give low values 1.03 | S. cerevisiae deletion strains, locus YKL068W, hits give low values 0.995 | S. cerevisiae deletion strains, locus YKL085W, strain MDH1 (second series), hits give low values 1.01 | S. cerevisiae deletion strains, locus YKL085W, strain MDH1, hits give low values 1.01 | S. cerevisiae deletion strains, locus YKL190W, strain CNB1, hits give low values 0.997 | S. cerevisiae deletion strains, locus YKR001C, strain vps1, hits give low values 1.05 | S. cerevisiae deletion strains, locus YLR039C, strain RIC1, hits give low values 1.12 | S. cerevisiae deletion strains, locus YLR058C, strain SHM2, hits give low values 1.04 | S. cerevisiae deletion strains, locus YLR102C, strain apc9, hits give low values 1 | S. cerevisiae deletion strains, locus YLR268W, strain sec22, hits give low values 1.04 | S. cerevisiae deletion strains, locus YLR330W, strain CHS5, hits give low values 1.02 | S. cerevisiae deletion strains, locus YLR371W, strain rom2, hits give low values 1.05 | S. cerevisiae deletion strains, locus YLR418C, strain cdc73, hits give low values 1.08 | S. cerevisiae deletion strains, locus YML016C, strain PPZ1, hits give low values 1.03 | S. cerevisiae deletion strains, locus YML032C, strain rad52, hits give low values 1.01 | S. cerevisiae deletion strains, locus YML124C, strain tub3, hits give low values 0.994 | S. cerevisiae deletion strains, locus YMR078C, strain ctf18, hits give low values 1 | S. cerevisiae deletion strains, locus YMR223W, strain ubp8, hits give low values 1.03 | S. cerevisiae deletion strains, locus YMR307W, strain GAS1, hits give low values 1.15 | S. cerevisiae deletion strains, locus YNL067W, strain RPL9B, hits give low values 1 | S. cerevisiae deletion strains, locus YNL153C, strain GIM3, hits give low values 1.03 | S. cerevisiae deletion strains, locus YNL233W, strain BNI4, hits give low values 1.06 | S. cerevisiae deletion strains, locus YNL250W, strain rad50, hits give low values 0.989 | S. cerevisiae deletion strains, locus YNL271C, strain bni1, hits give low values 1.01 | S. cerevisiae deletion strains, locus YNL298W, strain CLA4, hits give low values 1.01 | S. cerevisiae deletion strains, locus YNL307C, strain MCK1, hits give low values 1 | S. cerevisiae deletion strains, locus YNR052C, strain pop2, hits give low values 1.01 | S. cerevisiae deletion strains, locus YOL006C, strain TOP1, hits give low values 1.17 | S. cerevisiae deletion strains, locus YOL012C, strain htz1 1.04 | S. cerevisiae deletion strains, locus YOL147C, strain pex11, hits give low values 1.02 | S. cerevisiae deletion strains, locus YOR061W, strain CKA2, hits give low values 1.02 | S. cerevisiae deletion strains, locus YOR069W, strain VPS5, hits give low values 1.02 | S. cerevisiae deletion strains, locus YOR136W, strain idh2, hits give low values 1 | S. cerevisiae deletion strains, locus YOR144C, strain elg1, hits give low values 1.01 | S. cerevisiae deletion strains, locus YOR184W, strain ser1, hits give low values 1.04 | S. cerevisiae deletion strains, locus YOR316C, strain cot1, hits give low values 1.01 | S. cerevisiae deletion strains, locus YPR119W, strain clb2, hits give low values 1 | S. cerevisiae deletion strains, locus YPR141C, strain kar3, hits give low values 1 | S. cerevisiae deletion strains, locus YPR163C, strain tif3, hits give low values 1.02 | S. cerevisiae deletion strains, locus YPR167C, strain met16, hits give low values 1 | S. cerevisiae deletion strains, strain wtn01, hits give low values 1.04 | S. cerevisiae strains, strain wild type, hits give low values 1.02
